This is a sample that favours compounds with a hit; in the whole collection about 3.5% have one here.
Sm TGR inh – qHTS Assay for the Inhibitors of Schistosoma Mansoni Peroxiredoxins; Schistosoma mansoni thioredoxin glutathione reductase (TGR), Q962Y6; purified TGR, DTNB reduction, TNB absorbance 405 nm; Potency, µM (series often up to 114 µM), most hits filed as inhibitors; 360,000 tested, 3% active; further: nearly all actives have a fitted effect of over 60% in size
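Kinetic colorimetric format: TGR-catalysed, NADPH-driven DTNB reduction monitored via TNB absorbance. Enzyme dispensed at 20 nM; compound exposure 15 min at room temperature before reaction start.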
LmPK inhibitor – qHTS Assay for Inhibitors of Leishmania Mexicana Pyruvate Kinase (LmPK); purified LmPK, Kinase-Glo ATP luminescence, 1 h; Potency, µM (series often up to 57.5 µM), usual class: inhibitors; AID 1721, 2009; 290,000 tested, 0.37% active; Q27686
Target sequence (Q27686 whole entry, looked up): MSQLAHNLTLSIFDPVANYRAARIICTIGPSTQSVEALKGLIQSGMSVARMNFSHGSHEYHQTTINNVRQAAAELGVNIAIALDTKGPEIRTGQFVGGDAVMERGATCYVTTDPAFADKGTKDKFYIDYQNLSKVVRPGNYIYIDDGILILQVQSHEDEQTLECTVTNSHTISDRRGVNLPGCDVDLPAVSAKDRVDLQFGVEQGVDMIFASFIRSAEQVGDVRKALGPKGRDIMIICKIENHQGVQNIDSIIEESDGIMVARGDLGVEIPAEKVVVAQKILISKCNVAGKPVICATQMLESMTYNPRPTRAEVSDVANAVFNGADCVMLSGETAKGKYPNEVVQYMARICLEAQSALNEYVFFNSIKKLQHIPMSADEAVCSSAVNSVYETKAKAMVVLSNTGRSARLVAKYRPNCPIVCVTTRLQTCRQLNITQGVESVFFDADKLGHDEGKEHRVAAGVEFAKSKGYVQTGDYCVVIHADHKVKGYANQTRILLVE
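ATP generated from ADP (0.1 mM) and PEP (0.5 mM) by 0.1 nM LmPK over 1 h at room temperature (pH 7.2 imidazole buffer) was detected by coupled luciferase luminescence. Values were normalized to uninhibited and no-enzyme wells.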
FBPA Giardia inh – qHTS Assay for Inhibitors of Fructose-1,6-bisphosphate Aldolase from Giardia Lamblia; A8B2U2; purified Giardia FBPA; Potency, µM (top dose mostly 59.6 µM), hits mostly inhibitors; 290,000 tested, 0.71% active; AID 2451, 2010; further: nearly all actives have a fitted effect of over 55% in size
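40 nM FBPA preincubated 10 min at RT with compound (up to 57.5 uM final), then substrate plus GAPDH/TPI/NAD/arsenate coupling and diaphorase/resazurin added. Fluorescence read after 20 min at RT, 525/598 nm.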
TbPYK inhibitor – qHTS of Trypanosoma Brucei Inhibitors; pyruvate kinase (Trypanosoma brucei), Q57TT1; TbPYK enzyme, Kinase-Glo Plus ATP luminescence, 45 min; Potency, µM (top dose mostly 76.8 µM), actives largely listed as inhibitors; 410,000 tested, 0.12% active; AID 624173, 2012; further: nearly all actives have a fitted effect of over 50% in size
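ADP (130 uM final) triggers the TbPYK reaction after compound addition; incubation is 45 min at room temperature. Kinase-Glo Plus is then added and luminescence imaged. Normalized data are fitted to concentration-effect curves.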
RE007 growth inh – qHTS Assay for Inhibitors of the HIV-1 protein Vpr; S. pombe RE007 Vpr strain, BacTiter-Glo ATP luminescence, 24 h; Potency, µM (series often up to 92.2 µM), actives largely listed as inhibitors; 360,000 tested, 0.21% active; AID 651644, 2012; active means well fitted falling curve with a large enough effect; inconclusive means small, poorly fitted or top-dose-only effect; inactive means no such curve, though single readings can be large or run the other way; further: nearly all actives have a fitted effect of over 50% in size
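Fission yeast RE007 carrying one integrated HIV-1 vpr copy, seeded at OD 0.01 in PMG+AL medium with 23 nL pinned compound. Grown 24 h at 30 degrees; viability read by BacTiter-Glo luminescence after 5 min.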
NS1 function inh – qHTS Assay for Inhibitors of Influenza NS1 Protein Function | Potency, µM (top dose mostly 46.1 µM) | 270,000 tested, 0.4% active; calls by dose curve; further: actives are rising curves; nearly all actives have a fitted effect of over 50% in size
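OD600 was taken as the measure of yeast growth restored by compound in an NS1-expressing S. cerevisiae strain. Cells had been washed out of glucose medium and diluted 1:100 into galactose -URA medium, pH 6.0.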
Numbers stand for hits; - = inactive; ? = inconclusive; . = not tested or not shown; [ ] = another dose, or the depositor's remark. Unless noted, the call rests on the fitted dose curve; in most records, active means well fitted curve in the direction sought with a large enough effect; inconclusive means small, poorly fitted or top-dose-only effect, or another doubt; inactive means no such curve, though single readings can be large; an effect the other way counts as inactive or inconclusive.

SMILES	Sm TGR inh	LmPK inhibitor	FBPA Giardia inh	TbPYK inhibitor	RE007 growth inh	NS1 function inh
COc1ccc(OC)c(N2Cc3ccccc3C2)c1	?	-	?	-	-	?
N#Cc1ccc(CS(=O)(=O)c2nnnn2-c2ccccc2)cc1	.	.	-	.	.	.
O=C1CC(c2ccccc2)=Nc2ccccc2N1	-	-	-	-	-	-
C=CCNc1oc(-c2ccco2)nc1S(=O)(=O)c1ccccc1	13µM	-	-	-	-	-
COC(=O)C1=C(C)N(C)C(=O)NC1c1c(OC)ccc2ccccc12 (stereo not drawn)	-	-	-	-	-	-
O=C(NC(=S)Nc1cc(Cl)ccc1N1CCOCC1)c1ccc(-c2cccc(Cl)c2)o1	-	-	-	-	-	-
COc1ccc2ccccc2c1C1CC(=O)N2CN(C3CCCCC3)CSC2=C1C#N (stereo not drawn)	28µM	-	?	?	-	?
Cc1ccc(Cn2c(C(=O)O)c(CNC3CCCCCC3)c3ccc(C)cc32)cc1	-	.	.	-	.	.
S=C(NCc1ccco1)Nc1cccc(Cl)c1Cl	7.9µM	-	-	-	-	-
CC1=CC(=O)C(Sc2ccc(C)cc2)=CC1=O	.	.	.	7.1µM	22µM	.
N#Cc1c(-c2ccco2)cc(-c2cccnc2)nc1N	11µM	-	?	-	-	?
COC(=O)c1ccc(N2C(=O)CC(N3CCOCC3)C2=O)cc1 (stereo not drawn)	?	-	-	-	28µM	-
CCOC(=O)C1CCN(C(c2ccc(OCC)cc2)c2c(O)cc(C)n(CCOC)c2=O)CC1 (stereo not drawn)	10µM	.	.	-	.	.
COc1ccc(C(C)=O)cc1COC(=O)CNC(=O)c1ccccc1F	8.9µM	-	-	-	-	-
Cc1onc(-c2ccccc2Cl)c1C(=O)Nc1ccccc1	-	-	-	-	-	-
Cc1c(O)c(CN2CCCC2)cc2c1oc(=O)c1ccccc12	50µM	-	-	-	-	-
Cc1cc(NS(=O)(=O)c2ccccc2)ccc1NS(=O)(=O)c1ccccc1	.	.	.	-	-	.
Cc1ccsc1CN(Cc1ccco1)C(=O)c1ccc(Cl)cc1	-	.	.	-	.	.
CCN(CC)Cc1c(C(=O)N2CCc3ccccc3C2)nc2ccc(Cl)cn12	-	-	-	-	-	-
CO/N=C(/C(=O)N[C@@H]1C(=O)N2C(C(=O)[O-])=C(C[n+]3ccn4ncccc43)CS[C@H]12)c1nsc(N)n1	.	.	.	-	.	.
N#CC1=C(N)C(C#N)(C#N)C(c2ccc[nH]2)C2CCCC=C12 (stereo not drawn)	16µM	-	?	?	-	-
C=CCC(C)(O)c1ccc(OC)cc1 (stereo not drawn)	.	.	-	.	.	.
CCCN(CCC)C(=O)CC(c1ccc(F)cc1)c1ccco1 (stereo not drawn)	11µM	-	-	-	-	-
COC(=O)c1cc(NC(=O)CCc2c(C)nc3c(c(C)nn3C(C)(C)C)c2C)cc(C(=O)OC)c1	-	.	.	-	.	.
CC(C)(C)OC(=O)NCCc1nnc(S(=O)(=O)Cc2ccc(Cl)cc2Cl)o1	0.891µM	-	-	-	-	-
SMILES	Sm TGR inh	LmPK inhibitor	FBPA Giardia inh	TbPYK inhibitor	RE007 growth inh	NS1 function inh
Cc1ccccc1NC(=S)NC(=O)C1CCCCC1	14µM	-	.	-	-	-
COc1cc(NC(=O)CC2C(=O)N(c3cccc(C)c3)C(=O)N2Cc2ccco2)cc(OC)c1 (stereo not drawn)	50.1µM	.	.	-	.	.
O=[N+]([O-])c1cc(-c2ccc(/C=N/n3cnnc3)o2)ccc1Cl	-	-	-	-	-	-
CCc1nc2sc3c(c2c(=O)n1NC(=O)CCl)CCCC3	45µM	-	-	-	-	-
COc1cc2c(c(OC)c1OC)-c1c(cc3c(c1OC)OCO3)CC(C)C(C)(O)C2 (stereo not drawn)	.	.	.	-	.	.
CCC(=O)N1CCC2(CC1)Oc1ccc(F)cc1C(=O)C21CC(c2ccccc2)=NO1 (stereo not drawn)	50µM	-	-	-	-	-
NS(=O)(=O)c1ccc(N=Nc2c[nH]c(=O)c(O)c2)cc1	8.9µM	?	7.1µM	?	-	-
O=C(Nc1ccccc1)c1cn2ccccc2n1	-	16µM	-	-	-	-
COCCNC(=O)c1ccc(-c2nc(CS(=O)(=O)c3ccccc3)c(C)o2)cc1	22µM	.	.	-	.	.
Cc1csc(NC(=O)c2ccc(C(=O)Nc3nc(C)cs3)cc2)n1	-	-	-	.	.	-
O=C(CC(c1ccc(F)cc1)c1ccco1)N1CCOCC1 (stereo not drawn)	-	-	-	-	-	-
Cc1cccc(N2C(=O)CC(N3CCOCC3)C2=O)c1 (stereo not drawn)	50µM	-	-	-	-	-
O=C(NCCSCc1ccc(Cl)cc1)C1CCN(S(=O)(=O)Cc2ccccc2)CC1	-	.	.	-	.	.
Cc1cc(N=Nc2ccc(C)c(N=Nc3cc(C)c(N)cc3N)c2)c(N)cc1N	-	20µM	?	-	-	-
CC1(C)OC(=O)C(=NNc2ccccc2[N+](=O)[O-])C(=O)O1	-	-	-	-	35µM	-
COC(=O)c1ccc(NC(=O)CC2C(=O)N(c3cccc(OC)c3)C(=O)N2Cc2cccc(OC)c2)cc1 (stereo not drawn)	-	.	.	-	.	.
Cc1ccc2oc(C(=O)Nc3ccc(S(=O)(=O)Nc4nccc(C)n4)cc3)cc(=O)c2c1	-	.	.	-	.	.
CC(C)c1ccc(N2C(=O)NC(=O)/C(=C/c3cnc(-c4ccccc4)nc3)C2=O)cc1	3.5µM	-	-	-	-	-
CCCNC(=S)Nc1ccc2nc(-c3ccccn3)c(-c3ccccn3)nc2c1	13µM	-	?	-	-	-
COc1ccc(N(CC(=O)Nc2cccc(Cl)c2)S(=O)(=O)c2c(C)[nH]c(=O)[nH]c2=O)cc1	-	.	.	-	.	.
CC(=O)Oc1ccc(N2C(=O)C3C(C2=O)C2C=CC3C23CC3)cc1[N+](=O)[O-] (stereo not drawn)	18µM	-	-	-	-	-
S=c1[nH]nc(-c2cc(-c3ccco3)[nH]n2)n1-c1ccccc1Cl	40µM	-	?	?	-	-
COc1ccc(N2C(=O)CC(Nc3ccc(C(=O)O)cc3)C2=O)cc1OC (stereo not drawn)	22.4µM	-	-	-	-	.
CCC(C)NC(=O)Nc1ccc(Br)cc1 (stereo not drawn)	-	-	-	-	-	.
Cc1cc(-c2nc3ccccc3[nH]2)ccc1N	-	15.8µM	-	-	?	.
Cc1ccc[n+](/C(C(=S)NCc2ccco2)=C(/[O-])c2ccccc2Cl)c1	32µM	-	?	-	-	-
CCOC(=O)[C@]1(C(NC(=O)OC)c2cccc(F)c2)CCCC1=O (stereo partly drawn)	.	.	-[12.9 µM]	.	.	.
CCc1ccccc1NC(=O)Cn1c(C(=O)OC)cc2oc(C)cc21	-	.	.	-	.	.

Source: PubChem (National Center for Advancing Translational Sciences (NCATS))
